From PubChem
Rows were chosen to be rich in hits. Some 2.1% of all compounds tested hit in one or more screens of this group.
YB-1 expr inh: YB-1 expression inhibition; U2OS, qRT-PCR YB-1 vs CDIP delta delta Cp, 16 h; active compounds read high; zero = DMSO, each unit about twofold; delta delta Cp (YB-1 minus CDIP) (no concentration beside the values); 0.37% of 30,000 active; AID 434959;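 active = delta delta Cp rounded down to an integer at or above 3, about 3 SD of DMSO wells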;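 note: higher means less YB-1 transcript or more CDIP transcript relative to DMSO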
ROS inducer: raises reactive oxygen species in U2OS cancer cells. U2OS ROS induction, H2DCF-DA fluorescence. ROS induction (% of piperlongumine), % at 10 µM. 2% of 46,000 active. AID 624156; in the data active = ROS induction above about 79%, passing the limit was not always enough; inconclusive = no clear call, values can overlap the other calls
A number is an active result; - = inactive; ? = inconclusive; . = not tested or not shown.

SMILES | YB-1 expr inh | ROS inducer
CCN1/C(=C\C(=S)Nc2ccccc2)Sc2ccccc21 | - | -
CCCCn1c(CCNC(=O)c2ccco2)nc2ccccc21 | . | 81
C[C@@H]1CN([C@@H](C)CO)C(=O)c2cccc(NC(=O)CCCCCC(=O)Nc3ccccc3N)c2O[C@@H]1CN(C)Cc1ccc(Oc2ccccc2)cc1 | - | 136
Nc1nc(SCc2nc(-c3ccccc3)no2)[nH]c(=O)c1-c1ccccc1 | . | 106.4
C[C@@H]1CN([C@H](C)CO)C(=O)c2cc(NC(=O)Nc3ccc(F)cc3)ccc2O[C@@H]1CN(C)C(=O)Nc1ccc2c(c1)OCO2 | - | -
C[C@H]1CN([C@@H](C)CO)C(=O)Cc2cc(NC(=O)CCCN(C)C)ccc2O[C@@H]1CN(C)CC1CCCCC1 | - | -
O=C(NCCN1CCCCCC1)c1cnn2c(C(F)(F)F)cc(-c3ccccc3)nc12 | . | -
O=C(C(Cc1ccccc1Cl)C(=O)N1CCc2ccccc21)N1CCc2ccccc21 | - | 141
COc1ccc(-c2c(C)nn3c(N)c(-c4ccccc4)cnc23)cc1 | . | 120
C[C@@H]1CN([C@H](C)CO)C(=O)c2cccc(NC(=O)Nc3ccc(F)cc3)c2O[C@@H]1CN(C)Cc1ccc2c(c1)OCO2 | - | -
CN(C)c1nc(Cl)nc(N(C#N)CN2C(=O)c3ccccc3C2=O)n1 | - | 167.5
CC1CCC/C=C/C(=O)c2c(O)cc(O)cc2CC(=O)O1 (stereo unspecified) | - | 90.8
Cc1ccc(NS(=O)(=O)c2cc(C(=O)Nc3ccccc3C(=O)N3CCCC3)ccc2Cl)cc1C | . | -
COC(=O)C1=C(C)N(c2ccc(F)cc2)/C(=C/c2ccco2)C1=O | . | -
COc1ccc(NC(=O)c2ccc3c(c2)OCCO3)cc1 | . | -
O=C(NC1CCCC1)c1ccccc1 | . | -
Cc1[nH]c2ccccc2c1Sc1ccccc1 | - | -
C[C@@H]1CN([C@H](C)CO)C(=O)c2cccc(NC(=O)Nc3ccccc3)c2O[C@@H]1CN(C)Cc1ccc(Cl)c(Cl)c1 | - | -
C[C@H](CO)N1C[C@H](C)[C@H](CN(C)CC2CCCCC2)Oc2ccc(NC(=O)CCCN(C)C)cc2C1=O | 17.6 | -
Cc1ccc(C(=O)CSc2nc(C)nc3sc(C)c(C)c23)cc1 | . | 119
C[C@@H]1CN([C@H](C)CO)C(=O)c2cccc(NC(=O)Nc3ccccc3)c2O[C@H]1CN(C)Cc1ccc(Oc2ccccc2)cc1 | - | -
OCCCNc1ncnc2scc(-c3ccccc3)c12 | . | -
O=C(CCn1cccc1)NCC1COc2ccccc2O1 (stereo unspecified) | . | -
O=C(NCC1CCN(C2CCCC2)C1)c1cnn2ccccc12 (stereo unspecified) | . | -
C=CCNC(=O)[C@@H]1[C@H]2C(=O)O[C@H](c3ccccc3)[C@H](c3ccccc3)N2[C@H](c2ccc(OCCO)cc2)[C@@]12C(=O)N(C(=O)OCCOC)c1ccc(C#CCC(C(=O)OC)C(=O)OC)cc12 | - | 132.2
SMILES | YB-1 expr inh | ROS inducer
Cc1nn2c3c(cnc2c1-c1ccccc1)C(=O)CC(C)(C)C3 | . | -
Cn1c(SCc2nc(-c3ccc(Br)cc3)no2)nnc1-c1ccco1 | . | -
COc1ccc(OC)c(NC(=O)CSc2nc(-c3ccccc3)cs2)c1 | . | -
O=C(COc1ccccc1)Nc1ccc(C(=O)c2ccccc2)cc1 | . | -
COc1ccc(NC(=O)N(C)C[C@H]2Oc3ccc(NC(=O)NC4CCCCC4)cc3CC(=O)N([C@H](C)CO)C[C@H]2C)cc1 | - | 83
C=CCSc1nc2c(c(=O)n1Cc1ccco1)C1(CCCCC1)Cc1ccccc1-2 | . | -
CN(C)C(=O)CSc1nnc(-c2ccco2)o1 | . | -
COc1ccc(-c2[nH]ncc2CN2CCC(c3ccccc3OC)CC2)cc1 | . | -
CCc1ccccc1NC(=O)CCn1c(=O)c2cccn2c2ccccc21 | . | -
CCOC(=O)C1CCN(C(c2cccc(Cl)c2)c2c(NC(C)=O)sc3c2CCCC3)CC1 (stereo unspecified) | - | -
N#Cc1c(C(F)(F)F)cc(-c2cccs2)nc1S/C=C/C(=O)c1ccccc1 | - | 126.2
O=CNC1c2ccccc2Oc2ccccc21 | . | -
CCOC(=O)c1c(C)n(-c2cccc(C)c2)c2ccc(O)cc12 | - | -
C[C@H]1CN([C@@H](C)CO)C(=O)c2cccc(NC(=O)Nc3ccc(F)cc3)c2O[C@@H]1CN(C)Cc1ccc(-c2ccccc2)cc1 | - | -
O=C(/C=C/c1ccccc1)Nc1ccc(Br)cc1 | . | -
Cc1cc(C(=O)Nc2cccc3c2O[C@H](CN(C)Cc2ccc(Oc4ccccc4)cc2)[C@H](C)CN([C@H](C)CO)C3=O)n(C)n1 | - | -
CCCC(=O)N1CCC(c2ccc(OC)cc2)=N1 | . | -
O=C(CCN1C(=O)COc2ccccc21)NCc1ccccc1 | . | -
O=C(C(Sc1ccccc1)c1ccccc1)N1CCCc2ccccc21 (stereo unspecified) | . | -
CN(Cc1nc(-c2ccccc2)cs1)C(=O)NC1(c2ccccc2)CC1 | . | -
COC(=O)C1(Cc2ccc(O)c(CC=C(C)C)c2)OC(=O)C(OC)=C1c1ccc(O)c(O)c1 (stereo unspecified) | - | -
COc1ccc(CCNC(=O)C2CC2(c2ccc(C)cc2)c2ccc(C)cc2)cc1OC (stereo unspecified) | . | -
Cc1nc2cc(NC(=O)NCc3ccco3)ccc2n1C | . | 100.2
C/C=C(/C)C(=O)O[C@H]1C=C(CO)C(=O)[C@H](OC(=O)/C(C)=C/CO)[C@H]1C(C)C | - | 87.0
Cc1cc(Br)ccc1NC(=O)c1cc2c(s1)-c1ccccc1OC2 | . | -
SMILES | YB-1 expr inh | ROS inducer
COC(=O)C1=C(C)NC2=C(C(=O)CC(c3ccccc3)C2)C1c1ccccc1OC(C)C (stereo unspecified) | - | -
Cc1ccc(N(Cc2ccco2)C(=O)c2cccc(S(=O)(=O)N(C)C)c2)cc1 | . | 137.7
C[C@@H]1CN([C@H](C)CO)C(=O)c2cccc(NC(=O)Nc3ccccc3)c2O[C@H]1CN(C)CC1CC1 | - | -
FC(F)(F)c1cc(-c2ccc3ccccc3c2)nn1C(=S)N1CCOCC1 | . | -
CCN(CC)S(=O)(=O)c1ccc(Nc2c3c(nc4ccccc24)CCCC3)cc1 | . | -
COc1ccc(Sc2cccs2)cc1 | . | -
C[C@@H]1CN([C@@H](C)CO)C(=O)c2cccc(N(C)C)c2O[C@H]1CN(C)Cc1ccccc1 | 14 | -
C[C@H](CO)N1C[C@H](C)[C@H](CN(C)CC2CCCCC2)Oc2ccc(NC(=O)Nc3ccc(C(F)(F)F)cc3)cc2CC1=O | - | 153.5
CCN(CC)S(=O)(=O)N1CCCC(C(=O)NCc2ccc(C)cc2)C1 (stereo unspecified) | . | -
CCOC(=O)c1c(CN2CCCCC2)n(-c2ccccc2)c2cc(Br)c(OC)cc12 | - | 120.9
Cc1cc(-n2nc3ccccc3n2)c2oc(SCc3nnc(-c4ccccc4)o3)nc2c1 | . | -
Cc1cc(C(=O)Nc2cccc3c2O[C@@H](CN(C)Cc2ccc(C(=O)Nc4ccccc4N)cc2)[C@H](C)CN([C@H](C)CO)C3=O)n(C)n1 | - | -
C=C1C(=O)OC2C3=C(C)C(=O)CC3C(C)CC(O)C12 (stereo unspecified) | - | -
COc1cc(O)c2c(=O)c(OC)c(-c3cc(O)c(OC)c(OC)c3)oc2c1 | - | -
COC(=O)C(CC#Cc1ccc2c(c1)[C@]1(C(=O)N2)[C@H](C(=O)NC[C@H](O)c2ccccc2)[C@H]2C(=O)O[C@H](c3ccccc3)[C@H](c3ccccc3)N2[C@@H]1c1ccccc1OCCO)C(=O)OC | - | 113.1
